This passage reports inhibition results from PubChem BioAssay AID602250 (The Scripps Research Institute Molecular Screening Center, 2012).

In all, about 360,000 compounds went through this assay and about 2,200 (0.61%) were called active.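 Rule for the calls: active = inhibition above a per-plate cutoff, the plate's mean sample inhibition plus 3 SD (cut at about 24% in these data); inactive = the rest.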 The entries come from a sample that favours actives as a whole.

One may read the inhibition as the change of the read-out against control, counted positive when it falls.

The nature of this test: nonselective inhibitors of ATP calcium response in CHO-K1, primary screen, counter-screen for M1 antagonist project, cell-based, Fluo-8 calcium fluorescence, full deck, 1536-well (AID 602250).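 Note: 0% = DMSO plus EC80 ATP and 100% = DMSO alone without ATP.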 Particulars: CHO-K1 parental, ATP-induced calcium, Fluo-8 fluorescence; at 3 µM; stronger effect = higher value.
As for `CC(C)c1nc(SCC(=O)NC(=O)NC(C)(C)C)n[nH]1`, the inhibition is -2.13% (inactive).

Consider `CCSc1nc(C)c(CCOc2cccc(C)c2)c(=O)[nH]1`, for which the inhibition is 11.1% (inactive).

With `CN1OC[C@@H]2CN(C(=O)C(C)(C)C)[C@H](c3ccc(-n4ccnc4)cc3)C[C@@H]21`, the inhibition is 28.2% (active).

Turning to `O=C(CCS(=O)(=O)Cc1ccccc1)Nc1ccc2c(c1)OCCO2`, the inhibition is -8.23% (inactive).

With `COc1ccc(C(=O)NC(=S)N2CCNC(=O)C2CC(=O)OC(C)C)cc1` (centres undefined), the inhibition is -6.8% (inactive).

For the compound `Cn1c(=O)[nH]c(=O)c2c1nc(N(CCO)Cc1ccccc1)n2Cc1ccccc1Cl`, the inhibition is -11.1% (inactive).

Regarding `O=C(NCC1CCCO1)c1cc2c([nH]c3ccccc32)c(-c2ccc(F)cc2)n1` (centres undefined), the inhibition is 31.3% (active).

For the compound `CCCc1cc(=O)[nH]c(SCC(=O)Nc2sc3c(c2C#N)CCCC3)n1`, the inhibition is 5.46% (inactive).

In the case of `Cc1c(C)n(Cc2ccc(Cl)cc2)c2ccc(C(=O)NCCCN3CCOCC3)cc12`, the inhibition was 31.3% (active).

Take `CC(C)n1c(=O)[nH]c2cc(C(=O)Nc3ccccc3)ccc21`: the inhibition is 2.48% (inactive).

In the case of `CCCC(=O)N1CCC1(C)C(=O)Nc1ccc(-n2cncn2)cc1` (centres undefined), the inhibition is -6.21% (inactive).

For the compound `O=C(Nc1ccc(Cl)c(Cl)c1)c1ccccc1NC(=O)C1CC=CCC1C(=O)O` (centres undefined), the inhibition is 3.94% (inactive).

With `CN1OC[C@@H]2CN(C(=O)c3cccnc3)[C@H](c3ccc(N4CCCCC4)cc3)C[C@@H]21`, the inhibition was 8.63% (inactive).

Turning to `CC[C@]12c3[nH]c4ccc(OC)cc4c3CCN1C(=O)C(CC(=O)NCCN1CCOCC1)C[C@@H]2C(=O)N1CCN(C(=O)C2CC2)CC1` (some centres undefined), the inhibition is -4.64% (inactive).

As for `COc1cccc(CNC(=O)CCC2CCCN(C(=O)c3cc(C)[nH]n3)C2)c1` (centres undefined), the inhibition is -15.8% (inactive).

Take `Cc1cc(=O)n2nc(N3CCCC(C(=O)NCc4cccc(Cl)c4)C3)sc2n1` (centres undefined): the inhibition is -13.5% (inactive).

On to `CCOC(=O)C1=CC[C@@H](c2ccncc2)N(S(=O)(=O)c2ccc(C)cc2)C1`, for which the inhibition is 25.1% (active).

`COc1ccc(C(=O)COC(=O)Cn2cnc3c2c(=O)n(C)c(=O)n3C)c(OC)c1`: the inhibition was -0.99% (inactive).

Regarding `CC(=O)c1cccc(NC(=O)[C@@H](NC(N)=O)C(C)C)c1`, the inhibition is -2.68% (inactive).

In the case of `O=C(NCC(=O)N1CCN(c2ncc(C(F)(F)F)cc2Cl)CC1)c1ccc(Br)o1`, the inhibition is -11.5% (inactive).

For the compound `S=C(NCC1COc2ccccc2O1)Nc1ccc(Br)cc1` (centres undefined), the inhibition was 32.9% (active).

Regarding `Cc1ccc(C(=O)N/C(=C\c2ccco2)C(=O)NC2CCS(=O)(=O)C2)cc1` (centres undefined), the inhibition is -6.64% (inactive).

Take `CC1(C)CC(=O)C(N=Nc2c(F)cccc2F)=C(O)C1`: the inhibition was -15.2% (inactive).

With `O=C(CN(c1ccc2c(c1)OCCO2)S(=O)(=O)c1ccccc1)Nc1ccc2c(c1)OCO2`, the inhibition is 30.7% (active).

For `Cc1cccc(NC(=O)c2ccc3nsnc3c2)c1C`, the inhibition is -0.08% (inactive).

In the case of `Nc1c(C(=O)c2cccs2)sc2nsc(SCCN3CCCCC3)c12`, the inhibition was 47% (active).

Take `Cc1c(NC(=O)Nc2ccccc2Cl)sc(=S)n1C`: the inhibition was 24.7% (active).

On to `CN(N)c1nc(N2CCCC2)nc(N2CCCC2)n1`, for which the inhibition is 25.6% (active).

As to `CCC1Oc2ccc(Cl)cc2N(CC(=O)O)C1=O` (centres undefined), the inhibition was -18.5% (inactive).

Regarding `CCOC(=O)c1c(NC(=O)C2CC=CCC2C(=O)O)sc(C)c1CC` (centres undefined), the inhibition is -0.11% (inactive).

For `O=C(CCn1nnnc1CN1CCOCC1)N1CCC(c2ccccc2Cl)C1` (centres undefined), the inhibition was -9.8% (inactive).

Turning to `O=C1C=CN2CCCC2CC1` (centres undefined), the inhibition is -0.95% (inactive).

In the case of `CC1(C)CC(=O)c2cnc3nc4ccccc4n3c2C1`, the inhibition was -11.2% (inactive).

As for `COc1ccc(C)c(Cn2c(-c3nonc3N)nc3ccccc32)c1`, the inhibition is -35.1% (inactive).

On to `CCN(CC(=O)Nc1cc(Cl)ccc1C)C(=O)CN1C(=O)NC2(CCCC2)C1=O`, for which the inhibition was -4.87% (inactive).

In the case of `O=C(Nc1ccncc1)c1cc2ccccc2o1`, the inhibition was 23.7% (active).

As for `O=c1[nH]cccc1-c1nc2ccccc2n1Cc1ccc(Cl)cc1`, the inhibition is 6.91% (inactive).

On to `Cc1ccccc1C(=O)NCCN=C1NS(=O)(=O)c2ccccc21`, for which the inhibition was 27.1% (active).

With `Cc1nn(-c2ccccc2)c(C)c1/C=N/NC(=O)CSc1nc2ccccc2c(=O)n1-c1ccccc1`, the inhibition was 14.8% (inactive).

On to `CCC(CC)C(=O)Nc1cc(C(=O)OC)cc(C(=O)OC)c1`, for which the inhibition was -1.71% (inactive).

Turning to `C=CCNC(=S)N1CCN(CCN=Cc2c(C)[nH]n(-c3ccc([N+](=O)[O-])cc3)c2=O)CC1`, the inhibition is 13.7% (inactive).

For the compound `CN1CCN(Cc2nc3cc(NC(=O)COc4ccc([N+](=O)[O-])cc4)ccc3n2C)CC1`, the inhibition is -3.48% (inactive).

On to `COc1ccc(-c2nn(C)c(=O)c3ccccc23)cc1CNC(=O)C1CCCCC1`, for which the inhibition was 3.7% (inactive).

`COc1ccc(Nc2oc(-c3ccccc3Cl)nc2C#N)cc1`: the inhibition is -14.3% (inactive).

`CN(C)C(CNC(=O)c1cc2ccccc2o1)c1ccccc1` (centres undefined): the inhibition was -1.56% (inactive).

As for `Cc1n[nH]c(=O)c2c(NC(=O)CSc3cc(Cl)ccc3Cl)oc(C)c12`, the inhibition was -14.8% (inactive).

On to `Cc1cccc(S(=O)(=O)N(C)C[C@@H]2OCc3cnnn3CCCC(=O)N([C@H](C)CO)C[C@@H]2C)c1`, for which the inhibition is 1.2% (inactive).

For the compound `CN(CCO)Cc1csc2ccc(Br)cc12`, the inhibition was -7.65% (inactive).

With `O=S(=O)(Nc1ccc2nc(-c3ccco3)[nH]c2c1)c1ccccc1`, the inhibition was -1.24% (inactive).

With `CC(OC(=O)CCC(=O)c1ccccc1)C(=O)Nc1ccc(F)cc1` (centres undefined), the inhibition is 1.59% (inactive).

Take `COc1c(O)cc2oc(-c3ccc(O)c(O)c3)cc(=O)c2c1O`: the inhibition is 24.9% (active).

Turning to `COc1cc(OC)cc(-c2nnc(SCC(=O)Nc3ccc(C(=O)O)cc3)s2)c1`, the inhibition is -8.28% (inactive).

In the case of `CCc1ccccc1NC(=O)c1ccc2c(c1)CCN2S(C)(=O)=O`, the inhibition is 4.89% (inactive).

Consider `COc1cc(OC)nc(N/N=C(\c2ccccc2)c2ccncc2)n1`, for which the inhibition is -9.28% (inactive).

As to `O=C1CC(c2ccccc2)=NN1c1ccc([N+](=O)[O-])cc1`, the inhibition is 26.7% (active).

On to `CC(=O)N1CCc2c(sc(NC(=O)CCS(=O)(=O)c3ccccc3)c2C#N)C1`, for which the inhibition is 0.29% (inactive).

In the case of `CC(C)CN(CC(C)C)CC(O)CN(c1ccccc1)S(=O)(=O)c1ccccc1[N+](=O)[O-]` (centres undefined), the inhibition was -22.2% (inactive).

As to `CC(C)C1C(=O)N(Cc2cn(CCC3OCCO3)nn2)CCS(=O)(=O)N1Cc1ccc(-c2ccccc2C(F)(F)F)cc1` (centres undefined), the inhibition was -1.16% (inactive).

For the compound `O=C(c1ccc(N2CCCC2=O)cc1)N1CCN(c2ccc(C(F)(F)F)cc2[N+](=O)[O-])CC1`, the inhibition was 44% (active).

Regarding `Cc1ccc(S(=O)(=O)N2CCC(=O)N([C@H](COCc3ccccc3)Cc3ccccc3)CC2)cc1`, the inhibition was -5.28% (inactive).

As to `COc1ccc(CN(C)C(=O)c2cc(-c3ccc(C)cc3C)nc3ccccc23)c(OC)c1OC`, the inhibition was 5.32% (inactive).

For `CCOc1ccc2[nH]c(=O)c(CN(CCCO)C(C)=O)cc2c1`, the inhibition is 7.13% (inactive).

In the case of `CC1(C(=O)O)CCC(C(=O)Nc2ccc(Cl)c(Cl)c2)C1(C)C` (centres undefined), the inhibition was -12.5% (inactive).

On to `CC(=O)Nc1ccc(S(=O)(=O)N2CCN(S(=O)(=O)c3cccs3)CC2)cc1`, for which the inhibition was 6.03% (inactive).
